KLK7 zymogen act: proKLK7 (human) activation, primary screen | P49862 | purified proKLK7, EDANS-DABCYL substrate fluorescence; 100% is mature enzyme control, 0% vehicle | activation, % at 7 µM | 370,000 compounds, 0.9% hits;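 active = activation above the mean of all tested compounds plus 3 SD, computed per campaign excluding outliers beyond control limits, cut at about 13% in these data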
ADAM10 inh: inhibitors of human ADAM10. inhibition, % at 7 µM. O14672. 370,000 compounds, 0.62% hits. recombinant ADAM10, EDANS/DABCYL FRET peptide cleavage, 3 h;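 active = inhibition above a per-campaign cutoff equal to the mean of compounds falling between control-based bounds plus 3 SD, cut at about 20% in these data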
NPR2 activator: GC-B (human) receptor activation | P20594 | HEK293-GC-B cells, CNP EC30, cGMP TR-FRET; 0% at EC30 CNP, 100% saturating CNP | activation, % at 10 µM | 370,000 compounds, 0.11% hits;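 active = activation at 10 µM reaching about 35% in either raw or pattern-adjusted values, limit read from the data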
ADAM17 inh: inhibitors of human ADAM17; inhibition, % at 6.95 µM; 370,000 compounds, 0.83% hits; AID 720648; recombinant ADAM17, EDANS/DABCYL FRET peptide cleavage;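 active = inhibition above the mean of compounds lying between control limits plus 3 SD, set per campaign, cut at about 8.5% in these data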
NPR1 activator: GC-A (human) enzyme activation | P16066 | HEK293 GC-A cells, cGMP TR-FRET, EC30 ANP; 0% at EC30 ANP, 100% saturating ANP | activation, % at 10 µM | 370,000 compounds, 0.14% hits; in the data active = activation above about 40%
ADAM10 counter: ADAM10 inhibition, counter-screen for ADAM17 exosite hits | shares compounds with ADAM17 inh | recombinant ADAM10, EDANS/DABCYL FRET peptide cleavage, 3 h | 2,900 compounds, 47% hits | inhibition, % at 6.95 µM;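 active = mean inhibition over the triplicate runs exceeds the activity threshold set in the earlier primary screen, cut at about 20% in these data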
ADAM17 confirm: human ADAM17 inhibition, confirmation. shares compounds with ADAM17 inh. recombinant ADAM17, EDANS/DABCYL QFRET peptide cleavage. inhibition, % at 6.95 µM. 2,900 compounds, 65% hits. AID 743257;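 active = mean inhibition across replicates above the hit cutoff set in the primary screen, cut at about 8.5% in these data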
Hits are given with their value; – = inactive; · = no result shown. This is a sample that favours compounds with a hit; in the whole collection about 2.2% have one here.

SMILES	KLK7 zymogen act	ADAM10 inh	NPR2 activator	ADAM17 inh	NPR1 activator	ADAM10 counter	ADAM17 confirm
CCCCC(=O)NC(c1ccccc1OC)c1ccc2cccnc2c1O (stereo not given)	–	–	–	9.0	–	–	–
COC(=O)C1=C(C)N(C)C(C)=C(C(=O)OC)C1c1ccsc1	–	–	–	–	–	·	·
CCOc1ccc(CCN2C(=S)N([C@@H](Cc3ccc(O)cc3)CN3CCCC3CN3C(=S)NC[C@@H]3Cc3ccc(O)cc3)C[C@@H]2CC(C)C)cc1 (stereo not given in full)	–	–	–	8.9	–	26.1	16.2
CCOC(=O)c1cc2c(=O)n3ccccc3nc2n(C(C)C)c1=NC(=O)c1c(-c2ccccc2Cl)noc1C	–	–	–	–	–	·	·
Cc1ccc(NC(=O)[C@@H]2CC(=O)O[C@@H]2c2ccccc2)cc1C	–	–	–	–	–	·	·
c1ccc(CNC2CCC23CCC(c2ccccc2)CC3)cc1 (stereo not given)	–	–	–	–	–	·	·
Cc1ccc(N=C2NC(=O)/C(=C\c3ccsc3)S2)c(C)c1	–	–	–	8.8	–	32	20
CCN(CC)C(=O)C1=C(C)N(Cc2ccc(C(C)(C)C)cc2)C(=O)C(CC(=O)NCCCCc2ccccc2)C1 (stereo not given)	–	–	–	9.8	–	–	–
Cc1ccccc1-c1nc(CS(=O)CC(=O)NCc2ccccc2)c(C)o1 (stereo not given)	–	–	–	–	–	·	·
CC1CCN(N=Nc2nc3c([nH]2)c(=O)n(C)c(=O)n3C)CC1	–	–	–	17	–	–	9.3
COc1cccc(-c2ccc(CN3C(C(C)C)C(=O)N(Cc4cn(CCC5OCCO5)nn4)CCS3(=O)=O)cc2)c1OC (stereo not given)	–	–	–	13	–	–	–
Oc1ccc(Nc2ccccc2F)c2cccnc12	·	–	–	–	–	·	·
CC(C)(C)OC(=O)N1CCCC(C(=O)Nc2cccc(C(=O)NCCCc3ccccc3)c2)C1 (stereo not given)	–	–	–	12	–	–	10
C=C(C)COc1ccc(-c2[nH]ncc2-c2ccc(OC)cc2)c(O)c1	–	–	–	–	–	·	·
COc1ccc(F)cc1S(=O)(=O)Nc1ccc(C)cc1	–	–	–	11	–	–	–
O=C(NC1CCCCN(Cc2ccc(Cl)cc2)C1=O)c1cccs1 (stereo not given)	–	–	–	–	–	·	·
Nc1nonc1C(=O)NCCNCc1cc(Br)ccc1OCc1ccccc1F	–	25	–	14	–	–	–
O=C(c1cnn2c(C(F)F)cc(-c3ccccc3)nc12)N1CCOCC1	–	–	–	–	–	·	·
C[C@H](NC(=O)c1nc[nH]c1C(=O)NC(c1ccccc1)c1ccccc1)C(=O)OCc1ccccc1	–	–	–	9.3	–	–	12
CCOc1ccc(/C=C/C(=O)c2cc(Br)ccc(=O)c2O)cc1	–	–	–	11.0	–	–	22.4
NC(=O)[C@H]1CC2(CC(c3cccc(NC(=O)COc4ccc(Cl)cc4)c3)=NO2)CN1C(=O)CC(c1ccccc1)c1ccccc1 (stereo not given in full)	–	35.4	–	18.0	–	37.3	21.0
Cc1n[nH]c(C)c1S(=O)(=O)NCCc1cccc(F)c1	–	–	–	–	–	·	·
O=C(O)C1CN(c2ncccc2[N+](=O)[O-])C1	–	–	–	–	–	·	·
Cc1ccc(NC(=O)Cc2ccccc2Cl)cc1S(=O)(=O)N(C)C	–	–	–	–	–	·	·
CC(C)C[C@H](NC(=O)c1nc[nH]c1C(=O)N[C@@H](CC(C)C)C(=O)OCc1ccccc1)C(=O)OCc1ccccc1	–	–	–	–	–	·	·
C[C@H](NC(=O)c1nc[nH]c1C(=O)NCc1ccc(CNC(=O)OC(C)(C)C)cc1)C(=O)OCc1ccccc1	–	–	–	10	–	37	21

From PubChem
